Experimental data published in PubChem BioAssay AID1619 (SRMLSC, 2009).
Out of some 220,000 compounds screened, about 830 (0.38%) were called active.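 How the source made its calls: active means compound inhibiting the enzyme by more than half at any dose during confirmatory dose-response retesting; inconclusive means strong single-dose inhibitors picked by rank but not retested; inactive means the rest.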 Not all results are given here. Entries with a potency or affinity are not part of this list.

Target: Leucine aminopeptidase (Plasmodium falciparum (isolate 3D7)) (UniProt Q8IL11)
Experiment: P. falciparum M17LAP inhibitors, primary screen, biochemical, fluorogenic H-Leu-NHMec substrate, 1536-well (AID 1619);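 further: plate controls were full reaction with DMSO carrier for no effect and no enzyme background for full effect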
Settings: recombinant M17LAP, H-Leu-NHMec fluorogenic kinetic assay; at 30 µM; stronger effect = higher value

Sequence of Leucine aminopeptidase (Plasmodium falciparum (isolate 3D7)) (Q8IL11 whole entry, looked up): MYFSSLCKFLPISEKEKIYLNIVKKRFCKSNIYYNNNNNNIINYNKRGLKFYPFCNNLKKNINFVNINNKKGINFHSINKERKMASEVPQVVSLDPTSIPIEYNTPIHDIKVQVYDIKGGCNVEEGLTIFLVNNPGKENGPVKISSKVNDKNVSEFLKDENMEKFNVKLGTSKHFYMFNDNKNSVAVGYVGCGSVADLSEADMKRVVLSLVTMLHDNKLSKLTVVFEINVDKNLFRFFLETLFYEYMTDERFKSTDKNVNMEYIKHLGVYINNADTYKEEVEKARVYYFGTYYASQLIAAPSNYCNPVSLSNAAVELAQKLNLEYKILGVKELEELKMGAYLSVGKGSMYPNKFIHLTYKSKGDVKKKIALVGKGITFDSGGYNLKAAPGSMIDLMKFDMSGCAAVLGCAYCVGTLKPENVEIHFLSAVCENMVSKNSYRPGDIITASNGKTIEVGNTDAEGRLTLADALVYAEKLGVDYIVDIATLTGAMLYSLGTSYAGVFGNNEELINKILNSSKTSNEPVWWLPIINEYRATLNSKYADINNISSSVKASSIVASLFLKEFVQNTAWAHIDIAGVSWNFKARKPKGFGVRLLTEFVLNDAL

inhibition, inactive:
COC(=O)c1ccc(N2C(=O)CC(SCC(=O)Nc3ccc(OC)cc3)C2=O)cc1 (centres undefined) -6.08%
COc1ccccc1NC(=O)CSC1CC(=O)N(c2ccc3c(c2)OCO3)C1=O (centres undefined) 2.14%
COC(=O)[C@@]1(Cc2ccccc2)[C@H]2c3cc(C(=O)N4CCCC4)n(CCSCCO)c3C[C@H]2CN1C(=O)c1ccccc1 2.66%
CN(CCC#N)S(=O)(=O)c1ccc2[nH]cc(C(=O)NCCc3ccccc3)c(=O)c2c1 -16%
Cc1cc(Cl)ccc1C(=O)C1CCCN(C(=O)CCn2cnnn2)C1 (centres undefined) 5.92%
CCOc1ccccc1C1C(C#N)=C(N)Oc2n[nH]c(CC)c21 (centres undefined) 29.4%
CCCc1[nH]nc2c1C(c1ccccc1OCC)C(C#N)=C(N)O2 (centres undefined) 8.34%
CCOC(=O)N1CCC(N2C(=O)c3ccccc3C2Nc2ccc3c(c2)OCCO3)CC1 (centres undefined) -7.29%
CCn1c(-c2cc(-c3ccc(C)cc3)nc3ccccc23)n[nH]c1=S -3.9%
CCCCS(=O)(=O)N1CN(S(=O)(=O)CCCC)C2NC(=O)NC21 (centres undefined) 0.79%
CCCc1cc(=O)oc2c(C)c(OCc3nn[nH]n3)ccc12 -5.76%
CCCCc1cc(=O)oc2c(C)c(OCc3nn[nH]n3)ccc12 6.82%
O=C(NC1CCCCC1)c1ccccc1NC(=S)NC(=O)C1CC1 5.81%
S=C(Nc1ccccc1)Nc1ccccc1-n1cccc1 -5.63%
N#Cc1c(NC(=O)CSC2=NCCS2)sc2c1CCCC2 19.2%
Cc1csc(SCC(=O)Nc2sccc2C#N)n1 0.5%
N#Cc1c(NC(=O)CSc2ncn(-c3ccccc3)n2)sc2c1CCCC2 9.47%
Cn1cnnc1SCC(=O)Nc1sccc1C#N -7.3%
N#Cc1c(NC(=O)CSc2nc(N)cc(=O)[nH]2)sc2c1CCCCCC2 4.49%
Cc1ccnc(SCC(=O)Nc2sc3c(c2C#N)CCCC3)n1 2.01%
Cn1cnnc1SCC(=O)Nc1sc2c(c1C#N)CCCCC2 11.7%
Cc1nnc(SCC(=O)Nc2sc3c(c2C#N)CCCC3)[nH]c1=O 52.5%
O=C1CC(C(=O)NCc2ccccc2)C2(CCCC2)O1 (centres undefined) -0.86%
COc1ccc(C2C(C(=O)N3CCCCC3)c3ccccc3C(=O)N2C)cc1 (centres undefined) -0.86%
CCOC(=O)c1sc(NC(=O)CSc2nc(C)cc(C)n2)c(C#N)c1C -1.79%
CCOC(=O)c1sc(NC(=O)CSc2nc(C)cc(C)c2C#N)c(C#N)c1C -17.4%
Cc1ccc(OCC(=O)OC2CCS(=O)(=O)C2)cc1 (centres undefined) 1.23%
CN(C)c1ccc2c(=O)[nH][nH]c(=O)c2c1 5.67%
CN1C(=O)c2ccc(N3CCCC3)cc2C1=O 22.5%
O=C(Nc1ccc(Br)cc1Cl)NC1CC1 -4.66%
CC(CCc1ccccc1)NC(=O)c1cccs1 (centres undefined) -2.09%
Cc1ccc2c(CC(=O)N3CCN(S(=O)(=O)c4ccc5c(c4)OCCO5)CC3)coc2c1 -3.86%
Cc1ccccc1/C=N/NC(=O)Cn1nnc(N)n1 -9.27%
COc1ccc2sc(N(CCN(C)C)C(=O)/C=C/c3cccs3)nc2c1 1.07%
CC1=NN(C(=O)CSCc2ccccc2)C(O)(c2ccc(F)cc2)C1 (centres undefined) 6.76%
CCOC(=O)c1c(NC(=O)C2CCCCC2C(=O)O)sc2c1CCCCC2 (centres undefined) 33.7%
COC(=O)c1c(NC(=O)C2CC2)sc2c1CCCC2 -6.73%
COC(=O)c1c(NC(=O)C2C3CCC(C3)C2C(=O)O)sc2c1CCCCC2 (centres undefined) 56.4%
CCOC(=O)c1c(NC(=O)C2C3CCC(O3)C2C(=O)O)sc2c1CCCC2 (centres undefined) 14.3%
COc1ccc(NC(=S)N(CCN2CCOCC2)Cc2cc3cc4c(cc3[nH]c2=O)OCCO4)cc1 10.8%
Cc1nnc(SCC(=O)NC(=O)NCc2ccco2)s1 -1.14%
Cc1ccccc1Nc1nnc(SCC(=O)NCc2ccco2)s1 45.1%
CCOc1ccc(S(=O)(=O)c2c(C(=O)c3ccccc3)cnc3cc4c(cc23)OCCO4)cc1 1.82%
O=C(CCS(=O)(=O)Cc1ccccc1F)N1CCc2ccccc2C1 6.01%
COc1ccccc1N1CCN(c2ccc(N3C(=O)CCC3=O)cc2[N+](=O)[O-])CC1 -4.52%
COc1ccc(OCC#CCN2CC(C)OC(C)C2)cc1 (centres undefined) -3.27%
O=C(N/N=C/c1ccc(-c2ccc([N+](=O)[O-])cc2)o1)c1cccnc1 4.87%
O=C(N/N=C\c1ccc(-c2ccc([N+](=O)[O-])cc2)o1)C1COc2ccccc2O1 (centres undefined) 1.94%
CC(C)(C)c1ccc2c(c1)OC(C(=O)N/N=C\c1ccc(-c3cccc(C(=O)O)c3)o1)CO2 (centres undefined) 7.12%
Nc1nonc1C(=O)N/N=C/c1ccc(-c2cccc(C(=O)O)c2)o1 30.2%
CCOP(C)(=O)C1(C(=O)OCc2ccccc2)CC1 (centres undefined) -6.01%
COc1cccc(CNc2ccc([N+](=O)[O-])cc2C)c1 6.82%
O=C1/C(=C/c2ccc(N3CCCC3)cc2)NC(=S)N1C1CC1 -10.7%
CC(C)CN1C(=O)/C(=C/c2cccs2)NC1=S 35.9%
O=C(CC1C(=O)NCCN1C(=O)c1ccc(F)cc1)OCc1ccccc1 (centres undefined) -6.93%
Cc1ccc(CNC(=O)CN2CCCC(C)C2)cc1 (centres undefined) 8.72%
COc1ccc(-c2[nH]nc3c2C(c2ccoc2)C(C#N)=C(N)O3)cc1 (centres undefined) 27.9%
Cc1[nH]nc2c1C(c1ccoc1)C(C#N)=C(N)O2 (centres undefined) 21.9%
COc1cccc(-c2[nH]nc3c2C(c2ccsc2)C(C#N)=C(N)O3)c1 (centres undefined) 35.3%
COc1cc(-c2[nH]nc3c2C(c2ccoc2)C(C#N)=C(N)O3)cc(OC)c1OC (centres undefined) 24%
O=C(Nc1nnc(-c2ccccn2)o1)c1ccc(Br)cc1 8.43%
COCC(C)NC(=O)c1cc2cccc([N+](=O)[O-])c2[nH]1 (centres undefined) 11.6%
NC(=O)N[C@@H](Cc1c[nH]c2ccccc12)C(=O)OCC(=O)N1CCCCC1 -0.49%
O=C(O/N=C(\c1ccccc1)c1ccncc1)c1ccccc1Cl 3.91%
CC(C)Cn1c2ccccc2c2cc(C(=O)O)ccc21 1.66%
COc1ccc(-c2nc(N)n[nH]2)cc1 2.51%
COc1ccc(-c2csc(N)n2)cc1 -1.01%
Cc1ccc(S(=O)(=O)/N=C(\c2ccccc2)N(C)S(=O)(=O)c2ccc(C)cc2)cc1 -10.3%
Cc1cc(C)cc(NC(=O)C2CCCN(c3nc(C)cc(C)n3)C2)c1 (centres undefined) -13.6%
Cc1cccc(NC(=O)C2CCN(c3nc(C)cc(C)n3)CC2)c1 35.1%
Cc1cc(C(F)(F)F)nn1CC(=O)NNC(=S)Nc1cccc(Cl)c1 9.62%
CC1CCC/C(=N\NC(=S)NCc2ccccc2)C1 (centres undefined) 9.29%
CCCCOc1ncnc2c1[nH]c1ccc(OC)cc12 -0.91%
COCCOc1cc2ncnc(N3CCC(C(=O)O)CC3)c2cc1OCCOC 5.32%
Cc1cc(/C=C(/C#N)c2nc3ccccc3[nH]2)c(C)n1-c1cccc([N+](=O)[O-])c1 -7.34%
Cc1cc(/C=C(/C#N)c2nc3ccccc3[nH]2)c(C)n1-c1ccccc1C(=O)O 23%
COc1cccc(N2CCN(C(=S)NCCc3ccccc3)CC2)c1 -3.71%
CCOc1ccc(S(=O)(=O)NCCCN2CCOCC2)cc1 -8.49%
Cc1ccc2c(c1)N(C(C)C(=O)NCc1ccccn1)C(=O)CO2 (centres undefined) -7.53%
O=C(CSc1ncnc2scc(-c3ccccc3)c12)Nc1ccc(C(=O)O)cc1 5.99%
COc1cc(NC(=O)CSc2cc(C)c3cc(C)cc(C)c3n2)c(C(=O)O)cc1OC 15.4%
CCc1cc2c(C)ccc(C)c2nc1SCC(=O)Nc1c[nH]c(=O)[nH]c1=O 14.5%
COc1cc(NC(=O)CSc2nccc(C)n2)c(C(=O)O)cc1OC 43.1%
COC(=O)CSc1ncnc2scc(-c3ccccc3)c12 -1.19%
COc1cc(NC(=O)CSc2ccccc2)c(C(=O)O)cc1OC 39.3%
COc1ccccc1NC(=O)CSc1nc2ccccc2cc1Cc1ccccc1 3.65%
CCc1cc2ccccc2nc1SCC(=O)Nc1cc(C)on1 4.25%
CCn1c(COc2ccc3c(c2)CCCC3)nnc1SCC(=O)Nc1ccc(C(=O)OC)cc1 5.55%
Cc1ccc(CNC(=O)C2CC(=O)OC23CCCC3)c(C)c1 (centres undefined) 6.63%
CN(C)CCNc1c2c(nc3nnnn13)CCCC2 5.48%
O=C(NN=C1CCCC1)C1COc2ccccc2O1 (centres undefined) 0.87%
O=C(O)C1CC(=O)N(Cc2ccc3c(c2)OCO3)C1 (centres undefined) -0.32%
COC(=O)[C@@]1(Cc2ccc(F)cc2)[C@H]2c3cc(C(=O)N(C)C)n(Cc4c(CO)[nH]cc(C)c4=O)c3C[C@H]2CN1C(=O)c1ccccc1 6.87%
O=c1cc(NCC2CCCO2)[nH]c(=O)n1-c1ccc(Cl)cc1 (centres undefined) 3.43%
